According to PubChem BioAssay AID1159580 (chemical genetic matrix, 2015):
Values joined by “and” are separate entries in the source; they are usually repeats but may differ in a detail not shown here. Equal values may be shown once. The whole screen tested about 5,500 compounds, of which about 2,000 (36%) were called active. Another 18% or so got no clear call; they are omitted. Rule as the data show it: active = normalized growth mostly below about 0.91 (no sharp cut-off); inconclusive = no clear call, values can overlap the other calls; inactive = mostly above about 0.92. The list shows a part of the results.

Assay: chemical genetic growth profiling, strain panel (AID 1159580);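 also: tested at 20 µM; growth read once vehicle control cultures reached saturation at 30 °C; 1 = growth at the plate median or of vehicle wells; lower values mean less growth of the strain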
Conditions: S. cerevisiae deletion strains, growth OD

Measured: normalized growth

Cc1c(OCC(F)(F)F)ccnc1CS(=O)c1nc2ccccc2[nH]1 (stereo not given)
0.996 (inactive) and 0.482 (active): locus YHR030C, strain SLT2, stronger effect = lower value
0.937 (inactive) and 0.468 (active): locus YJL095W, strain BCK1, stronger effect = lower value
inactive: locus YAL013W, strain DEP1, stronger effect = lower value 0.992 | locus YAL021C, strain ccr4, stronger effect = lower value 1.01 | locus YAL026C, strain drs2, stronger effect = lower value 1.02 | locus YAL030W, strain snc1, stronger effect = lower value 1.03 | locus YAL040C, strain CLN3, stronger effect = lower value 0.959 | locus YBL061C, strain skt5, stronger effect = lower value 1.02 | locus YBR009C, strain hhf1, stronger effect = lower value 1.02 | locus YBR021W, strain FUR4, stronger effect = lower value 0.948 | locus YBR023C, strain chs3, stronger effect = lower value 1.02 | locus YBR171W, strain sec66, stronger effect = lower value 1.02 | locus YBR229C, strain ROT2, stronger effect = lower value 0.982 | locus YBR231C, strain swc5, stronger effect = lower value 1.05 | locus YBR279W, strain paf1, stronger effect = lower value 1 | locus YCL011C, strain gbp2, stronger effect = lower value 1.01 | locus YCL016C, strain dcc1, stronger effect = lower value 1.01 | locus YCL029C, strain bik1, stronger effect = lower value 0.971 | locus YCL061C, strain MRC1 (second series), stronger effect = lower value 0.997 | locus YCL061C, strain MRC1, stronger effect = lower value 1.02 | locus YCL069W, strain vba3, stronger effect = lower value 1 | locus YCR088W, strain abp1, stronger effect = lower value 1.01 | locus YDL005C, strain med2, stronger effect = lower value 1.02 | locus YDL035C, strain GPR1, stronger effect = lower value 0.997 | locus YDL040C, strain nat1, stronger effect = lower value 1.03 | locus YDL074C, strain BRE1, stronger effect = lower value 0.937 | locus YDL101C, strain DUN1, stronger effect = lower value 0.959 | locus YDL134C, strain PPH21, stronger effect = lower value 0.997 | locus YDL185W, strain tfp1, stronger effect = lower value 0.98 | locus YDL192W, strain arf1, stronger effect = lower value 0.977 | locus YDR001C, strain nth1, stronger effect = lower value 1.01 | locus YDR069C, strain doa4, stronger effect = lower value 1.01 | locus YDR101C, strain arx1, stronger effect = lower value 0.985 | locus YDR137W, strain rgp1, stronger effect = lower value 1.01 | locus YDR150W, strain NUM1, stronger effect = lower value 0.996 | locus YDR159W, strain sac3, stronger effect = lower value 1.02 | locus YDR162C, strain NBP2, stronger effect = lower value 0.976 | locus YDR195W, strain ref2 1.02 | locus YDR297W, strain sur2, stronger effect = lower value 1.02 | locus YDR318W, strain mcm21, stronger effect = lower value 0.959 | locus YDR334W, strain swr1, stronger effect = lower value 1.01 | locus YDR335W, strain msn5, stronger effect = lower value 1.01 | locus YDR363W, strain ESC2, stronger effect = lower value 0.933 | locus YDR388W, stronger effect = lower value 0.987 | locus YDR392W, strain spt3, stronger effect = lower value 1.03 | locus YDR502C, strain sam2, stronger effect = lower value 0.94 | locus YEL003W, strain gim4, stronger effect = lower value 1.03 | locus YEL037C, strain rad23, stronger effect = lower value 1.01 | locus YEL061C, strain CIN8 (second series), stronger effect = lower value 1.03 | locus YEL061C, strain CIN8, stronger effect = lower value 0.999 | locus YER002W, strain NOP16, stronger effect = lower value 1.02 | locus YER015W, strain faa2, stronger effect = lower value 1.02 | locus YER016W, strain bim1, stronger effect = lower value 1.03 | locus YER110C, stronger effect = lower value 0.969 | locus YER111C, strain swi4, stronger effect = lower value 1.01 | locus YER155C, strain BEM2 (second series), stronger effect = lower value 1.01 | locus YER155C, strain BEM2, stronger effect = lower value 0.988 | locus YER167W, strain BCK2, stronger effect = lower value 0.987 | locus YFR010W, strain ubp6, stronger effect = lower value 1.02 | locus YGL086W, strain mad1, stronger effect = lower value 0.987 | locus YGL167C, strain pmr1, stronger effect = lower value 1.03 | locus YGL173C, strain kem1, stronger effect = lower value 1.04 | locus YGL227W, strain vid30, stronger effect = lower value 1.02 | locus YGL240W, strain doc1, stronger effect = lower value 1.02 | locus YGL248W, strain PDE1, stronger effect = lower value 0.988 | locus YGL253W, strain hxk2, stronger effect = lower value 1.01 | locus YGR078C, strain PAC10, stronger effect = lower value 0.945 | locus YGR135W, strain pre9, stronger effect = lower value 0.944 | locus YGR229C, strain SMI1, stronger effect = lower value 0.951 | locus YGR252W, strain gcn5, stronger effect = lower value 0.943 | locus YHR013C, strain ard1, stronger effect = lower value 0.999 | locus YHR027C, strain rpn1, stronger effect = lower value 1.01 | locus YHR079C, strain IRE1 (second series), stronger effect = lower value 0.976 | locus YHR094C, strain hxt1, stronger effect = lower value 0.994 | locus YHR129C, strain ARP1, stronger effect = lower value 0.991 | locus YHR142W, strain chs7, stronger effect = lower value 1.02 | locus YHR200W, strain rpn10, stronger effect = lower value 0.963 | locus YIL066C, strain RNR3, stronger effect = lower value 0.975 | locus YIL073C, strain SPO22, stronger effect = lower value 1.04 | locus YIL125W, strain kgd1, stronger effect = lower value 0.952 | locus YIR030C, strain dcg1, stronger effect = lower value 0.995 | locus YJL092W, strain hpr5, stronger effect = lower value 1.01 | locus YJL095W, strain BCK1 (second series), stronger effect = lower value 1.02 | locus YJL115W, strain asf1, stronger effect = lower value 1.03 | locus YJL129C, strain trk1, stronger effect = lower value 1.04 | locus YJL134W, strain LCB3, stronger effect = lower value 1 | locus YJL154C, strain vps35, stronger effect = lower value 1.01 | locus YJL164C, strain tpk1, stronger effect = lower value 1.02 | locus YJL166W, strain qcr8, stronger effect = lower value 1.03 | locus YJL168C, strain set2, stronger effect = lower value 0.982 | locus YJL187C, strain SWE1 (second series), stronger effect = lower value 0.951 | locus YJR043C, strain POL32, stronger effect = lower value 0.979
active: locus YGL078C, strain dbp3, stronger effect = lower value 0.898 | locus YHR079C, strain IRE1, stronger effect = lower value 0.632 | locus YJR066W, strain TOR1, stronger effect = lower value 0.767
